Data taken from PubChem BioAssay (EPA / NIEHS).
Several values for one entry are separate records, joined by “and”; a condition that tells them apart may be missing. Identical values can stand only once. Inconclusive results are not listed. The source holds several records for some structures; these can differ, active in one and inactive in another. Activity calls are given as the source filed them. The calls were made as follows, unless noted: active = hit-call score of the fitted dose curve at least 0.9, where 1 is the maximum; inactive = score below 0.9.

Tests used:
[1] = CCTE_Shafer_MEA_acute_burst_percentage_std: CCTE's Neural Acute Assay for Standard Deviation of Burst Percentage, Shafer Lab (AID 2284018);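 also: fitted in the negative direction so actives lower burst percentage SD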
Procedure, shortened: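 Primary rat cortical neurons on 16-electrode MEA wells were recorded 40 min at baseline (DIV 13 or 15), then 40 min after compound (0.03-40 uM), at 37 C. Well value is SD across electrodes of spikes-in-bursts/total spikes; endpoint is percent change, DMSO-referenced.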

[2] = CCTE_Shafer_MEA_acute_per_network_burst_spike_number_mean: CCTE's Neural Acute Assay for Average Number of Spikes in a Network Burst, Shafer Lab (AID 2284019);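 as to AC50: curve fitted for loss of signal so actives reduce spikes per network burst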
Procedure, shortened: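 Acute exposure of rat primary cortical networks (DIV 13/15) on MEAs; adaptive spike detection at 8x rms noise, 37 C. Percent change in spikes per network burst after 40 min with compound (0.03-40 uM), negative direction vs DMSO.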

[3] = CCTE_Shafer_MEA_acute_per_network_burst_spike_number_std: CCTE's Neural Acute Assay for Standard Deviation of Number of Spikes in a Network Burst, Shafer Lab (AID 2284020);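 also: fitted for decrease in spike-number SD versus DMSO so actives lower it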
Procedure, shortened: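 Acute MEA exposure, rat cortical neurons, 0.03-40 uM. Per-well % change versus own baseline; DMSO as negative control.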

[4] = CCTE_Shafer_MEA_acute_per_network_burst_electrodes_number_mean: CCTE's Neural Acute Assay for Mean Number of Electrodes in a Network Burst, Shafer Lab (AID 2284021);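 also: curves fitted for decreases only so hits reduce electrodes per burst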
Procedure, shortened: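 Primary rat cortical networks, mwMEA, 37 C. 20 min stabilization, 40 min baseline, compound 0.03-40 uM, 40 min re-record. Wells need >=10 active electrodes; percent change per well, negative fitting direction.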

[5] = CCTE_Shafer_MEA_acute_network_burst_percentage: CCTE's Neural Acute Assay for Percentage of Network Bursts, Shafer Lab (AID 2284022);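 also: curves fitted for loss so actives lower network burst percentage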
Procedure, shortened: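 Readout is the fraction of spikes falling in network bursts, expressed as per-well percent change from a 40-min pre-exposure baseline. Primary rat cortical neurons on MEA were exposed to 0.03-40 uM compound on DIV 13 or 15 and recorded for 40 min at 37 C.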

[6] = CCTE_Shafer_MEA_acute_cross_correlation_area: CCTE's Neural Acute Assay for Area of Cross Correlation, Shafer Lab (AID 2284024);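 also: rat primary cortical neuron networks on 48-well MEA at DIV 13 or 15 with 40 min exposure; area under pooled inter-electrode spike cross-correlation near zero lag as percent change from own baseline; curves fitted for loss of cross-correlation area so actives lower synchrony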
Procedure, shortened: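 Plates equilibrated 20 min at 37 C, then 40 min baseline was recorded, compound was added (0.03-40 uM), and a further 40 min was recorded. Wells needed ≥10 active electrodes (≥5 spikes/min) on exposure day.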

[7] = CCTE_Shafer_MEA_acute_cross_correlation_HWHM: CCTE's Neural Acute Assay for Cross Correlation at Half Width at Half Maximum, Shafer Lab (AID 2284026);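 also: percent change per well from pre-dose baseline in spike cross-correlogram half width; hits are a decrease in cross-correlogram half width relative to DMSO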;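 as to outcome: spontaneous network firing of rat primary cortical neurons on multiwell microelectrode arrays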
Procedure, shortened: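 Rat cortical neuron cultures on microelectrode arrays were equilibrated 20 min at 37 C, recorded 40 min at baseline, then 40 min after compound addition (0.03-40 uM, ≥3 wells). Spikes were detected at 8x rms noise after 300-5000 Hz band-pass filtering.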

[8] = CCTE_Shafer_MEA_dev_firing_rate_mean: CCTE's Neural Network Formation Assay for Mean Firing Rate, Shafer Lab (AID 2284031);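 as to AC50: curve fitted for loss of firing so AC50 reflects decreased mean firing rate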
Procedure, shortened: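 Read-out: spike count/recording length, averaged over active electrodes, then AUC across days 5, 7, 9, 12. Rat cortical cultures on MEA; continuous 12-day exposure, media and treatment renewed DIV 5, 9; DMSO baseline.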

[9] = CCTE_Shafer_MEA_dev_per_burst_spike_percent: CCTE's Neural Network Formation Assay for Percent of Spikes in a Burst, Shafer Lab (AID 2284032);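 as to AC50: fitted as a decrease in burst spike percentage below DMSO baseline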
Procedure, shortened: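 Value is trapezoidal AUC over recordings on days 5, 7, 9 and 12 of the well-mean fraction of spikes falling in single-electrode bursts; rat cortical cultures exposed continuously from plating, treatment renewed DIV 5 and 9, fitted downward against DMSO.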

[10] = CCTE_Shafer_MEA_dev_active_electrodes_number: CCTE's Neural Network Formation Assay for Number of Active Electrodes, Shafer Lab (AID 2284040; active = hit-call score of the fitted dose curve at least 0.9, where 1 is the maximum;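 as to AC50: potency for loss of active electrodes versus DMSO so lower counts are hits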)
Procedure, shortened: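 Developing rat cortical networks on MEAs, exposed DIV 0–12. Value is the AUC of active-electrode counts (≥5 spikes/min) from days 5, 7, 9, 12, relative to DMSO.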

[11] = CCTE_Shafer_MEA_dev_burst_rate: CCTE's Neural Network Formation Assay for Burst Rate, Shafer Lab (AID 2284042);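 as to AC50: potency for loss of burst rate below DMSO control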
Procedure, shortened: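 Primary rat cortical neurons on PEI-coated 48-well MEA plates (laminin added with cells at plating) (16 electrodes/well), exposed from plating to day 12, dosing renewed at DIV 5 and 9. Burst rate averaged over active electrodes, recorded DIV 5, 7, 9, 12, summarized as AUC; loss versus DMSO.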

[12] = CCTE_Shafer_MEA_dev_bursting_electrodes_number: CCTE's Neural Network Formation Assay for Number of Bursting Electrodes, Shafer Lab (AID 2284043; active = hit-call score of the fitted dose curve at least 0.9, where 1 is the maximum;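 as to AC50: potency is for loss of bursting electrodes relative to DMSO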)
Procedure, shortened: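 Counted: electrodes with burst rate ≥1 per 2 min in each well. Cells: primary rat cortex, 1.5 x 10^5/well, on 16-electrode MEA wells. Exposure: DIV 0–12, compound renewed DIV 5 and 9. Recording days 5, 7, 9, 12; AUC vs DMSO baseline.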

[13] = CCTE_Shafer_MEA_dev_per_burst_interspike_interval: CCTE's Neural Network Formation Assay for Burst Interspike Interval, Shafer Lab (AID 2284044);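 as to AC50: potency for a decrease of within-burst interspike interval below DMSO level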
Procedure, shortened: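 Neurons from rat cortex plated onto PEI-coated MEA wells with laminin […] at 1.5 x 10^5 cells/well, then treated from day 0. Media and compound fully replaced on DIV 5 and 9. Extracellular spontaneous firing recorded four times; interspike interval per burst summarised as AUC.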

[14] = CCTE_Shafer_MEA_dev_burst_duration_mean: CCTE's Neural Network Formation Assay for Mean Burst Duration, Shafer Lab (AID 2284045)
Procedure, shortened: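 Network-formation assay in primary rat cortical neurons; treatment spans twelve days of development. Mean burst duration per well is integrated by trapezoidal AUC and fitted in the loss-of-signal direction against DMSO baseline.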

[15] = CCTE_Shafer_MEA_dev_interburst_interval_mean: CCTE's Neural Network Formation Assay for Mean Interburst Interval, Shafer Lab (AID 2284046);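 also: well-mean interburst interval of bursting electrodes as AUC over four recording days; curve fitted for decrease in interburst interval relative to DMSO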
Procedure, shortened: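 Recordings on days 5, 7, 9 and 12 give well-mean interburst interval across actively bursting electrodes, summarized as area under the curve. Cultures: rat cortical neurons, continuous exposure from day 0, compound renewed at feeds; decrease analyzed versus DMSO.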

[16] = CCTE_Deisenroth_AIME_384WELL_CTox_Active: Cytotoxicity Assessment (CTOX) in CCTE's 384-well Estrogen Receptor Transactivation Assay with AIME metabolic competence (metabolism positive), Deisenroth Lab (AID 2284037; active = hit-call score of the fitted dose curve at least 0.9, where 1 is the maximum;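 also: chemicals first conditioned 2 h by alginate-bound induced rat liver S9 before cells; activity means signal loss indicating cell death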)
Procedure, shortened: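 VM7Luc4E2 breast cells received medium pre-incubated 2 h with chemical over alginate microspheres holding induced male Sprague Dawley rat liver S9; viability read 24 h later by protease-substrate fluorescence. Loss of signal, bidirectional fit, 0.002–200 uM.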

[17] = CCTE_Deisenroth_AIME_384WELL_CTox_Inactive: Cytotoxicity Assessment (CTOX) in CCTE's 384-well Estrogen Receptor Transactivation Assay without AIME metabolic competence (metabolism negative), Deisenroth Lab (AID 2284039; active = hit-call score of the fitted dose curve at least 0.9, where 1 is the maximum;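 also: cell viability via live-cell protease substrate cleaved to fluorescent probe; cells exposed 24 h to medium preincubated 2 h with alginate-water beads without S9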)
Procedure, shortened: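 VM7Luc4E2 cells, metabolism-negative arm: test chemicals (0.002–200 uM, 10 points) pre-incubated 2 h with alginate-water microspheres, then medium transferred to cells for 24 h. Viability read as protease-substrate cleavage to fluorescent probe; loss-of-signal, bidirectional fitting.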

FC(F)C(F)(F)OCC(Cn1cncn1)c1ccc(Cl)cc1Cl (configuration not stated)
outcome [1]: inactive | outcome [2]: inactive | outcome [3]: inactive | outcome [4]: inactive | outcome [5]: inactive | outcome [6]: inactive | AC50 [7]: 23.8 µM (active)

CCc1cnc(C2=NC(C)(C(C)C)C(=O)N2)c(C(=O)O)c1 (configuration not stated)
outcome [1]: inactive | outcome [2]: inactive | outcome [3]: inactive | outcome [4]: inactive | outcome [5]: inactive | outcome [6]: inactive | outcome [7]: inactive

Cc1ccn2nc(S(=O)(=O)Nc3c(F)cccc3F)nc2n1
outcome [1]: inactive | outcome [2]: inactive | outcome [3]: inactive | outcome [4]: inactive | outcome [5]: inactive | outcome [6]: inactive | outcome [7]: inactive

COP(=O)(OC)C(O)C(Cl)(Cl)Cl (configuration not stated)
outcome [1]: inactive | AC50 [2]: 15 µM (active) | outcome [3]: inactive | outcome [4]: inactive | outcome [5]: inactive | outcome [6]: inactive | AC50 [7]: 15 µM (active) | outcome [8]: inactive | AC50 [9]: 50 µM (active) | outcome [9]: inactive | AC50 [10]: 11.6 µM (active) | outcome [11]: inactive | AC50 [12]: 36.9 µM (active) and 15 µM (active) | AC50 [13]: 90.8 µM (active) | outcome [13]: inactive | outcome [14]: inactive | outcome [15]: inactive

CCOP(=S)(Oc1cnc(C(C)(C)C)nc1)OC(C)C (configuration not stated)
outcome [1]: inactive | AC50 [2]: 20 µM (active) | AC50 [3]: 28 µM (active) | AC50 [4]: 20 µM (active) | AC50 [5]: 24.6 µM (active) | outcome [6]: inactive | AC50 [7]: 26.9 µM (active) | AC50 [8]: 12.2 µM (active) | outcome [8]: inactive | AC50 [9]: 89.1 µM (active) and 12.9 µM (active) | AC50 [10]: 93.2 µM (active) and 14.9 µM (active) | AC50 [11]: 14.3 µM (active) | outcome [11]: inactive | AC50 [12]: 91.8 µM (active) and 12 µM (active) | AC50 [13]: 12 µM (active) | outcome [13]: inactive | outcome [14]: inactive | AC50 [15]: 50 µM (active) and 16.6 µM (active)

COc1cc(OC)nc(Sc2cccc(Cl)c2C(=O)O)n1
outcome [1]: inactive | outcome [2]: inactive | outcome [3]: inactive | outcome [4]: inactive | outcome [5]: inactive | outcome [6]: inactive | outcome [7]: inactive

COP(=O)(NC(C)=O)SC (configuration not stated)
AC50 [1]: 4.26 µM (active) | outcome [1]: inactive | outcome [2]: inactive | AC50 [3]: 0.299 µM (active) | outcome [3]: inactive | outcome [4]: inactive | outcome [5]: inactive | outcome [6]: inactive | outcome [7]: inactive | outcome [8]: inactive | outcome [9]: inactive | outcome [16]: inactive | outcome [17]: inactive | outcome [10]: inactive | outcome [11]: inactive | outcome [12]: inactive | outcome [13]: inactive | outcome [14]: inactive | outcome [15]: inactive

CC(C)[C@H](C(=O)O[C@H](C#N)c1cccc(Oc2ccccc2)c1)c1ccc(Cl)cc1
outcome [1]: inactive | outcome [2]: inactive | outcome [3]: inactive | AC50 [4]: 0.0691 µM (active) | AC50 [5]: 0.962 µM (active) | outcome [6]: inactive | AC50 [7]: 4.36 µM (active) | AC50 [8]: 3.13 µM (active) | AC50 [9]: 5.46 µM (active) | AC50 [10]: 14.6 µM (active) | AC50 [11]: 4.67 µM (active) | AC50 [12]: 4.15 µM (active) | AC50 [13]: 17.6 µM (active) | outcome [14]: inactive | AC50 [15]: 17.9 µM (active)

CCOP(=S)(OCC)Oc1ccc2c(C)c(Cl)c(=O)oc2c1
outcome [1]: inactive | AC50 [2]: 1.99 µM (active) | AC50 [3]: 4.38 µM (active) | AC50 [4]: 4.12 µM (active) | AC50 [5]: 27.2 µM (active) | outcome [6]: inactive | AC50 [7]: 2.38 µM (active) | AC50 [8]: 29.6 µM (active) | AC50 [9]: 50 µM (active) | outcome [16]: inactive | outcome [17]: inactive | AC50 [10]: 65.8 µM (active) | outcome [11]: inactive | AC50 [12]: 50 µM (active) | outcome [13]: inactive | outcome [14]: inactive | outcome [15]: inactive

CSC1=N[C@@](C)(c2ccccc2)C(=O)N1Nc1ccccc1
AC50 [1]: 37.7 µM (active) and 26.1 µM (active) | outcome [2]: inactive | AC50 [3]: 30.8 µM (active) | outcome [3]: inactive | outcome [4]: inactive | AC50 [5]: 22.1 µM (active) | outcome [5]: inactive | outcome [6]: inactive | AC50 [7]: 29.8 µM (active) and 18.1 µM (active) | outcome [8]: inactive | outcome [9]: inactive | outcome [10]: inactive | outcome [11]: inactive | outcome [12]: inactive | outcome [13]: inactive | outcome [14]: inactive | outcome [15]: inactive

CCc1cccc(C)c1N(C(=O)CCl)C(C)COC (configuration not stated)
outcome [1]: inactive | outcome [2]: inactive | AC50 [3]: 10.8 µM (active) | AC50 [4]: 5.76 µM (active) | AC50 [5]: 21.9 µM (active) | outcome [6]: inactive | AC50 [7]: 26.9 µM (active)

CCOP(=S)(OCC)SCCSCC
outcome [1]: inactive | outcome [2]: inactive | outcome [3]: inactive | AC50 [4]: 2.98 µM (active) | outcome [5]: inactive | outcome [6]: inactive | AC50 [7]: 8.93 µM (active) | outcome [8]: inactive | outcome [9]: inactive | outcome [17]: inactive | outcome [10]: inactive | outcome [11]: inactive | outcome [12]: inactive | outcome [13]: inactive | outcome [14]: inactive | outcome [15]: inactive

CCOC(=O)CC(SP(=O)(OC)OC)C(=O)OCC (configuration not stated)
outcome [1]: inactive | outcome [2]: inactive | outcome [3]: inactive | outcome [4]: inactive | outcome [5]: inactive | outcome [6]: inactive | outcome [7]: inactive | outcome [8]: inactive | outcome [9]: inactive | outcome [11]: inactive | outcome [13]: inactive | outcome [14]: inactive | outcome [15]: inactive
